In the supplement of paper PMC3334620:
Over roughly 33,000 sequences, “E-score (-0.5 to 0.5)” has its median near -0.01; the highest 2% begin near 0.26. Only a selection was taken, and the highest values are over-represented in it overall.

These sequences were tested against Ste12 (UniProt P13574) (assay: PBM E-score (8-mer binding enrichment) (E-score (-0.5 to 0.5)); higher = stronger / more preferred TF binding). Settings: protein concentration: 200 nM; construct: GST-DNA-binding domain.
Procedure, shortened: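 For each ungapped eight-base word taken together with its reverse complement, the Universal PBM Analysis Suite assigned an E-score. Binding data came from GST-tagged yeast transcription factors, applied at about 100-200 nM, on universal all-10-mer Agilent arrays made double-stranded by primer extension. Fluorescent anti-GST marked bound protein, and scans were normalised with masliner.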

Chain of UniProt P13574 (P13574 whole entry, the tested form may be a part): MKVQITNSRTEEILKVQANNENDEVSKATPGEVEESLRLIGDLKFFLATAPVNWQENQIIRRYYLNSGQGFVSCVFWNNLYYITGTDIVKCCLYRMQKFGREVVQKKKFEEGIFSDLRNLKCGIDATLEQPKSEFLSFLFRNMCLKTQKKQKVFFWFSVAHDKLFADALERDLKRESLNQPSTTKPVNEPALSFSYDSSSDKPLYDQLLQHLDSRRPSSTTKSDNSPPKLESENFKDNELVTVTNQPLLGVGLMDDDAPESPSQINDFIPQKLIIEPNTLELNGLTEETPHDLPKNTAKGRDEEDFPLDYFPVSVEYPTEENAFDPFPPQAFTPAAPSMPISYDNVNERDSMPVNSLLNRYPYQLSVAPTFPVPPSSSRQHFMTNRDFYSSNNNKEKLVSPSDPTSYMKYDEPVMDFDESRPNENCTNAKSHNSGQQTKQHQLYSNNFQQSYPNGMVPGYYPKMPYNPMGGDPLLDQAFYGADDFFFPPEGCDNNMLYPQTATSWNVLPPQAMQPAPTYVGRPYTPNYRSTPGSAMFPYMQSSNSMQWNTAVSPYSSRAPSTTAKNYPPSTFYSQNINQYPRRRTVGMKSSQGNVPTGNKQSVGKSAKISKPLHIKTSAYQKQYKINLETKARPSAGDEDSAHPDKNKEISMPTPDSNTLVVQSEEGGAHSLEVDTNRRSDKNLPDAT

Sequence	PBM E-score
CCCCGTTA	-0.00038
AAAGTTGA	0.111
ATGGACGG	-0.00997
ACGTTTCC	-0.0394
ACGGCAAA	0.277
CAGTGGGC	-0.199
ATAAATTA	0.255
CGGTGAAA	0.245
CAACCATC	0.109
ATTTAATA	0.267
GACGCACC	-0.00732
AAGTAACG	0.141
AAAATATC	0.147
CCAACCGA	0.0461
CTGAGAAC	0.0658
AAAAACGA	0.272
AGTTTCAG	0.464
CGACAGAC	-0.00066
ACTGGTCC	-0.0777
AACTCAAG	-0.00801
ACCTCCCC	0.161
CTTAGCAC	-0.0994
ATCTGCCC	-0.153
GACCATGC	-0.139
ATTTCATA	0.124

Sequence	PBM E-score
ACTTTAAA	0.275
TAAACATA	0.218
GCCGCGGC	0.29
CGTAGAAA	-0.0538
AAAAACAC	0.233
GAAAAAGA	0.241
AGGGGAGA	-0.0864
CTTTTACC	0.0888
AAAATACA	0.143
CGCCTAGC	-0.0616
CAAGGAGG	-0.075
AGTGTTTG	0.245
CGTTTCAA	0.46
ATTTAGCG	-0.0176
GTAACAAA	0.312
AGGAAACC	-0.0955
ACCAACAA	0.269
ATGCGCAC	0.0144
CAAAAGCG	0.14
CTATTAAC	-0.0267
CTAGTTGA	0.175
CATTTATA	0.189
AATAAGAG	0.0566
CCAAGGGC	-0.139
CATTTTAC	0.254

Sequence	PBM E-score
ACCAAAGA	0.158
GGTTTACA	-0.0303
CCCGTTTC	0.274
ACAGGTCT	-0.267
AGAGACAA	-0.154
AAACGTTG	0.111
GCGGTCAA	-0.0277
CCTATAGA	0.00311
GTCTCTGA	-0.168
GCATGCCC	0.105
AAAACAAC	0.154
CAATACCC	-0.00702
CAATGTGC	-0.133
CTGTTTAC	0.0415
CCCGCCGC	0.31
AGATACAA	0.135
ACAATTAA	0.292
AACTTATG	0.0251
AAACACAA	0.291
TCGTGAAA	0.177
GCGGGGGA	-0.143
CCCTGAAA	0.181
GTGTTGCA	0.159
CTTCTAAC	-0.0172
ACATTTTG	0.0789

Sequence	PBM E-score
CGACCTGC	-0.0774
GTTCAGAA	-0.0378
AAAAAACC	0.234
GAAAAAAA	0.369
AACCACTA	-0.00019
AACAACCG	0.0778
CAAATAAC	0.283
AGGCGGGG	0.269
GCATATCA	0.0522
CAAAAAAC	0.298
CACTGAAC	0.0627
ATGTAAAT	0.113
GTTTAAAC	0.214
AGCGTTTA	-0.122
AAAGCGCC	-0.0182
GAGCTTGA	-0.176
CAAACTTA	0.276
AATCTCAT	0.165
CATTAGTA	0.071
CGGTCGAA	0.00203
AATACAAA	0.265
GTGTAGGA	0.0365
GTCTCCAA	0.0569
AATGCGGT	-0.0129
TCATACCA	-0.0469

Sequence	PBM E-score
CAAAACGA	0.272
AATAAACG	0.0508
AACGCTAA	-0.0143
ACCTAACG	-0.137
GGATAAGA	0.0906
CAATTGAA	0.187
GCCTAAAA	-0.0428
ATACGGCG	0.15
ACCGTTTC	0.3
AGAAAAAA	0.19
AATAGTCA	-0.0559
ACGAGCCT	-0.0238
AAAATTAT	0.337
CCCTGACA	-0.0188
CTCTTAAG	-0.0926
AGTTTTAC	0.143
ATCATAAA	0.0612
AAACGCGG	0.264
AGGCCTAG	-0.218
CCGCCCCG	0.408
ACGATCGA	-0.106
AAAATTAC	0.188
CTTGTTTC	0.375
CGCGGGAA	0.161
CTCAACGA	-0.137

Sequence	PBM E-score
GCGAGCCA	-0.0412
CCAATAAA	0.148
TATAAACA	0.114
CGAAGCCC	-0.192
GAAGGTTA	-0.115
ACGTTTTG	0.222
CGGCTATC	-0.174
CTTTGTTA	0.219
ACGTTTAG	-0.156
AGCCTGTC	-0.181
ACTAGTCC	-0.104
AGTTTCTC	-0.0852
AAATAGAG	0.0914
CATTTTCA	0.273
AGCTGGGA	-0.0199
GAACCGGA	-0.0365
CTACCACC	-0.102
ACCTGTCA	0.0912
GGCTACCC	-0.285
GGGGCGTA	0.282
AGGAGCAA	-0.108
GCCCCGAC	-0.135
AGTATATA	0.295
ATATTAAG	0.109
GTTGGTCA	0.121

Sequence	PBM E-score
CGCCAAAA	0.227
ACATCTCA	-0.0976
GGGGCGGA	0.404
GTGGGGTA	0.302
ACAGAAGG	-0.173
ATAGACTC	-0.133
CTGGTTTC	0.244
CTTACAAC	0.0334
ACGCTCGG	-0.0861
ATTGCGAG	0.127
GCATTCGC	-0.276
GTCGCGAC	0.389
CAAGTCGC	-0.3
CGTGTGAC	-0.0425
CTCCCCTA	-0.0541
ATAAAATA	0.257
CCCTCCCA	0.33
GGTGCGAA	0.2
ATTTAACA	0.181
CCAAACCC	0.194
TTACCCAA	0.0694
AAAGCGGC	0.054
